Most compounds without a hit are left out; they make up all but 15% or so of the library.
DT40 TDP1 CPT: DT40-hTDP1 cell growth loss with CPT; chicken DT40 Tdp1-/-;hTDP1 cells + 20 nM CPT, ATP luminescence, 48 h; Potency, µM (titrated, usually from 46.2 µM), inactives show at the highest dose activity change, negative = growth inhibition, most hits filed as inhibitors; 420,000 compounds, 12% hits; AID 686979; note: nearly all actives have a fitted effect of over 55% in size
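Chicken DT40 Tdp1-/- cells complemented with human TDP1, 400 cells/well, exposed to compounds plus 20 nM camptothecin for at least 48 h at 37 C; viability read as ATP content by CellTiter-Glo luminescence.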
Gal4-VP16 FLuc: counter-screen for ROR gamma inhibitors: Gal4-VP16 reporter; Potency, µM (top dose mostly 53.6 µM), for the others: at the top dose activity, negative = inhibition, actives largely listed as inhibitors; Drosophila S2 Gal4-VP16 UAS-luciferase, luminescence, 20 h; 310,000 compounds, 3.5% hits; AID 2546;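 note: Gal4-VP16 expression switched on by copper sulfate through the metallothionein promoter; nearly all actives have a fitted effect of over 50% in size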
12-LOX inh: inhibitors of human 12S-lipoxygenase ALOX12 | P18054 | purified 12hLO, xylenol orange hydroperoxide absorbance | Potency, µM (titrated, usually from 108 µM), for the others: at the highest dose activity change, negative = inhibition, most hits filed as inhibitors | 580,000 compounds, 1.1% hits | AID 1671190
Target sequence (P18054 whole entry, looked up): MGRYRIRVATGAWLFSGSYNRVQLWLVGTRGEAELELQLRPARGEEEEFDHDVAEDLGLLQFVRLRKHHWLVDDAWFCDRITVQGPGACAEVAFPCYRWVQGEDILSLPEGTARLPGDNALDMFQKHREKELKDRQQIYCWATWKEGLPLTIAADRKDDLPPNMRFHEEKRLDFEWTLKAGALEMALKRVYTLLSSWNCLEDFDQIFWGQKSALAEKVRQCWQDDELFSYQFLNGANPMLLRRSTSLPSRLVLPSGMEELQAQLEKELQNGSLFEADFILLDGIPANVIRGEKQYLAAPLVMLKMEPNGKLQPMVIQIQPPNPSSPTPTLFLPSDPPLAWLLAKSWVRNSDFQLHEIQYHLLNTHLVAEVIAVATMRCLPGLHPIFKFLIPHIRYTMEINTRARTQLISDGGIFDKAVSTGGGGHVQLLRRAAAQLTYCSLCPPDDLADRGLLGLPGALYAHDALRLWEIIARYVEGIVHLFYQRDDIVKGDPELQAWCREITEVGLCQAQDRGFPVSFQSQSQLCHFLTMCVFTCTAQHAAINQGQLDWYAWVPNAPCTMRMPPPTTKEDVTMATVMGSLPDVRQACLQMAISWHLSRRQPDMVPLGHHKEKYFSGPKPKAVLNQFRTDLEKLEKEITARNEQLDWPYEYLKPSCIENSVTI
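Purified human 12hLO (150 nM final) in 25 mM Hepes, 0.01% Triton X-100, pH 7.0 was preincubated 15 min at room temperature with compound. Then 40 uM arachidonic acid was added, 30 min. Hydroperoxide was read by Fe-XO absorbance ratio 573/405 nm.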
TDP1 cell noCPT: qHTS for Inhibitors of human tyrosyl-DNA phosphodiesterase 1 (TDP1): qHTS in cells in absence of CPT; 420,000 compounds, 15% hits; Potency, µM (highest dose often 46.2 µM), inactives show at the top dose activity change, negative = growth inhibition, usual class: inhibitors; DT40 Tdp1-/- hTDP1 cells, no CPT, ATP luminescence, 48 h; note: nearly all actives have a fitted effect of over 55% in size
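Chicken DT40 Tdp1-/- cells stably complemented with human TDP1 were seeded at 400 cells/well with DMSO in place of 20 nM camptothecin. After compound pinning, cells grew at least 48 hr at 37 °C; viability read by CellTiter-Glo luminescence.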
ELG1 DNA repair: inhibitors of ELG1-dependent DNA repair in HEK293T cells; HEK293T ELG1-luciferase reporter, luminescence, 16 h; DNA damage induced by 5-fluorouridine; Potency, µM (highest dose often 46.1 µM), for inactives: at the top dose activity change, negative = inhibition, usual class: inhibitors; 330,000 compounds, 2.3% hits; AID 504467; note: nearly all actives have a fitted effect of over 55% in size
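Quantitative HTS, concentration-response format. 2,000 cells/well co-treated with 5-fluorouridine and compound, 16 hr in 5% CO2 at 37 °C; ONE-Glo luminescence read after 30 min.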
RORgamma inh: ROR gamma (mouse) transcription inhibition; P51450; Drosophila S2 Gal4-RORgamma UAS-luciferase reporter, 20 h; Potency, µM (doses to about 53.6 µM), for the others: top-dose activity change, negative = inhibition, hits mostly inhibitors; 310,000 compounds, 5.4% hits; AID 2551; note: nearly all actives have a fitted effect of over 60% in size
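ROR gamma transcriptional activity was tracked as Gal4-UAS luciferase output in stably transfected Drosophila Schneider cells, with compound added 1 hr before 700 uM copper sulfate induction and a 20 hr ambient-temperature incubation.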
The depositor's hits bear a star; ? = inconclusive; . = no result given; [ ] = remark or other dose. Calls come from the whole dose curve; as a rule, active = well fitted curve in the direction sought with a large enough effect; inconclusive = small, poorly fitted or top-dose-only effect, or another doubt; inactive = no such curve, though single readings can be large; an effect the other way counts as inactive or inconclusive. % is set by controls: 0 for no effect and ±100 for the full control effect; potency is the fitted concentration of half-maximal effect.

SMILES	DT40 TDP1 CPT	Gal4-VP16 FLuc	12-LOX inh	TDP1 cell noCPT	ELG1 DNA repair	RORgamma inh
Cc1cccc(C(=O)N2CCC3(CC2)CC(c2ccccc2)C(=O)N3)c1 (configuration not stated)	.	.	16.9%	.	.	.
COc1cc(C(=O)NC(c2ccccc2)c2ccccc2)cc(Cl)c1OC	-4.3%	-22.1%	0.2%	-22.7%	-12.3%	15.3%
CC1CCC[C@]2(CCc3cc4c5c(c(=O)oc4cc3O2)CCCC5)C1 (some centres not stated)	.	.	-29.0%	.	.	.
CCOC(=O)N(C)c1c(CC)nc2c(OCc3ccc(F)c(F)c3)cccn12	?	.	-0.1%	20.6µM*	.	.
COC(=O)C1=C(C)N(c2cccc(C)c2)C(=S)NC1c1ccc(-n2ccnc2)cc1 (configuration not stated)	.	.	39.8µM*	.	.	.
CC(C)c1ccc(NC(=O)c2ccc[n+]([O-])c2)cc1	.	.	36.4%	.	.	.
CCc1ccccc1N1C(=O)N(CC(=O)c2ccc(Cl)cc2)c2ccccc2S1(=O)=O	?	.	-6.1%	?	.	.
OC(COc1ccc(Cl)cc1Cl)CN1CCc2ccccc2C1 (configuration not stated)	?	-12.1%	?	?	5.5%	-13.3%
C=CCn1c(SCC(=O)O)nc2sc(CC)cc2c1=O	4.8%	-2.1%	?	-28.3%	7.5%	-0.5%
COC(=O)c1ccc(/C=N/Nc2nc(-c3ccc(C)cc3)cs2)cc1	-7.5%	-5.4%	.	-26.7%	?	-37.3%
CCOC(=O)N(C)c1c(CC)nc2c(OCc3ccc(F)cc3)cccn12	?	.	-15.0%	?	.	.
Cc1ccccc1CN1CC[C@H](c2nc3ncccc3[nH]2)C1	.	.	23.9%[176 µM]	.	.	.
O=C(Nc1ccc2[nH]ncc2c1)c1nn(-c2ccccc2)c(=O)c2ccccc12	.	.	7.9%	.	.	.
CCOC(=O)C1=CC[C@@H](c2cccc(C)c2)N(S(=O)(=O)c2ccc(C)cc2)[C@H]1C(=O)OCC	14.6µM*	.	4.9%	16.4µM*	-3.9%	.
CCn1c2ccccc2c2cc(NC(=O)c3cc(OC)cc(OC)c3)ccc21	1.03µM*	?	-2.1%	0.731µM*	?	-93.5%
CC(C)(C)c1ccc(C(=O)N2CCC2(C)C(=O)Nc2ccc3nc[nH]c3c2)cc1 (configuration not stated)	14.6µM*	.	.	18.4µM*	.	.
CCOC(=O)N1CCN(c2c(N3CCN(c4ccc(F)cc4)CC3)c(=O)c2=O)CC1	-10.6%	-9.0%	7.6%	?	0.0%	0.6%
CCn1c2c(c(=O)n3ncc(C(=O)Nc4cc(Cl)ccc4C)c13)CN(Cc1ccc(OC)cc1)CC2	?	.	-28.4%	20.6µM*	.	.
COC(=O)C1=C(C(=O)OC)[C@@H]2N(C)c3ccc(OC)cc3[C@@]23C[C@@H](C(=O)OC)N(C(=O)c2cccs2)C3=N1	-1.4%	0.1%	.	-22.2%	-26.7%	9.2%
Nc1cccnc1S(=O)(=O)c1cccc(C(F)(F)F)c1	?	.	-5.5%	?	.	.
CCNC(=S)N/N=C/c1cn(Cc2ccccc2F)c2ccccc12	6.51µM*	-7.4%	39.8µM*	5.8µM*	-15.8%	9.9%
CC1(c2ccccc2)N(Cc2ccccc2)C(=O)OC12CCN(C(=O)CN1CCOCC1)CC2 (configuration not stated)	.	.	14.3%	.	.	.
COc1c(Br)cc(/C=N/n2c(-c3ccccc3)n[nH]c2=S)c(O)c1Br	0.1%	?	?	?	?	12.6µM*
COc1nnc(-c2ccc(N3CCCCC3)c(NC(C)=O)c2)c2ccccc12	?	20.5%	-9.4%	18.4µM*	-18.9%	4.7%
CC(C)CCNC(=O)Nc1ccc2c(c1)N(C)C(=O)c1ccccc1S2	14.6µM*	.	-2.0%	16.4µM*	.	.
SMILES	DT40 TDP1 CPT	Gal4-VP16 FLuc	12-LOX inh	TDP1 cell noCPT	ELG1 DNA repair	RORgamma inh
Cc1cccc(C)c1NC(=O)CN(C)C(C)C(=O)Nc1ccccc1-c1ccccc1 (configuration not stated)	?	-9.6%	-0.7%	-22.9%	0.0%	25.5%
CCCn1cc(CNC(=O)c2cn(CCN)nn2)cn1	.	.	24.2%	.	.	.
O=C(Cn1c(SCC(=O)Nc2ccc(F)cc2)nc2ccccc21)NCc1ccc(Cl)cc1	?	.	-23.9%	13µM*	.	.
Cc1cc(Nc2ccc(F)c(F)c2)n2nc(-c3ccco3)nc2n1	.	.	-14.6%	.	.	.
CC(=O)Nc1cc(-c2ccccc2Cl)cn2c(-c3ccc(S(C)(=O)=O)cc3)cnc12	?	.	-14.1%	?	.	.
Cc1cc(C)nc(Nc2nc(C(N)CCc3ccccc3)cs2)n1 (configuration not stated)	?	.	-12.4%	20.6µM*	.	.
O=C(C[C@H]1C/C=C\C[C@H](NC(=O)OCC2c3ccccc3-c3ccccc32)C(=O)OC[C@H](Cc2ccccc2)NC1=O)N[C@H](CO)Cc1ccccc1	5.17µM*	.	?	5.17µM*	11.0%	.
CCCC(=O)N1CCN(c2ccc(NC(=O)c3ccc(N4CCCC4)c([N+](=O)[O-])c3)cc2Cl)CC1	18.4µM*	.	-1.6%	7.31µM*	.	.
O=C(/C=C/c1ccco1)Nc1cccc(NC(=O)/C=C/c2ccco2)n1	23.1µM*	?	-30.0%	20.6µM*	?	18.2%
O=C(CNC(=O)c1ccccc1Cl)c1ccccc1	-20.2%	-25.0%	0.0%	?	?	8.91µM*
Cc1cccc(CN2CCN(C3CN(Cc4cn(Cc5cccc(Cl)c5)nn4)S(=O)(=O)C3)CC2)c1 (configuration not stated)	18.4µM*	.	?	14.6µM*	.	.
CCC1CCC(C(=O)Nc2ccc(Br)c(C)c2)CC1 (configuration not stated)	.	.	-6.3%	.	.	.
NC(=O)c1ccc(C(=O)OCc2nc3ccccc3o2)cc1	.	.	11.6%	.	.	.
Cc1ccc(-n2ncc3c(NCc4ccccc4)ncnc32)cc1C	?	.	-21.0%	?	.	.
Cn1c(=O)c2c(ncn2CCC(=O)Nc2ccc(Br)cc2F)n(C)c1=O	.	.	6.9%	.	.	.
O=C(NCCCCc1ccccc1)Nc1cccc(F)c1	?	-14.2%	2.2%	23.1µM*	-0.8%	?
O=Cc1c[nH]c2ccccc12	.	.	-31.2%	.	.	.
CCN1CCN(c2nc3ccccc3nc2C(C#N)S(=O)(=O)c2ccc(C)c(C)c2)CC1 (configuration not stated)	-4.3%	-0.7%	0.0%	-9.2%	-16.8%	-13.6%
CCc1ccc(-c2cc(C(F)(F)F)n3nc(C(=O)Nc4cnn(Cc5ccc(C)cc5)c4)cc3n2)s1	5.01µM*	?	.	5.01µM*	?	?
O=[N+]([O-])c1cccc(COc2ccc(CN3CCCCC3)cc2)c1	20.6µM*	.	10.9%	23.1µM*	.	.
